An excerpt weighted towards active compounds, which were near 2.4% of everything screened.
D2 PAM-1 – potentiates the human D2 dopamine receptor allosterically | DiscoveRx D2 beta-arrestin cells, luminescence, 90 min; 100% = 57 uM dopamine signal | potentiation, % (no concentration beside the values) | 360,000 compounds, 0.23% hits | AID 624464; in the data active means potentiation above about 50%; inconclusive means mostly about 30% to 49%
Target sequence (P14416 whole entry, looked up): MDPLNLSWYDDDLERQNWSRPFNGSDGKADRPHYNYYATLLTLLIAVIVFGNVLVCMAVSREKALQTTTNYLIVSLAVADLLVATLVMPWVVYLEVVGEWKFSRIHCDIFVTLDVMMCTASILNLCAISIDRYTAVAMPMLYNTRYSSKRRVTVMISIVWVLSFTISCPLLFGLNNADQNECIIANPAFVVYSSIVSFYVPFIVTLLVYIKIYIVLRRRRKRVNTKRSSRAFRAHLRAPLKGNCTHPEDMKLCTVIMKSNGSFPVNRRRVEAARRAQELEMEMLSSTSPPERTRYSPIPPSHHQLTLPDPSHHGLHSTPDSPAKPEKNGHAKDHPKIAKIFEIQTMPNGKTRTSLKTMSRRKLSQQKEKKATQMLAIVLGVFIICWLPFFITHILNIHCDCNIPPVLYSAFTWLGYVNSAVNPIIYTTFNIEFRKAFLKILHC
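D2 cells co-treated with compound plus 50 nM dopamine (EC20) for 90 min at 37 deg C to detect potentiation. Beta-arrestin recruitment was read as enzyme-fragment luminescence after 1 h at ambient temperature. Full response was set by 57 uM dopamine.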
D2 PAM-2 – D2 dopamine receptor (human) potentiation | 340,000 compounds, 0.34% hits | HEK293 T-REx D2, calcium flux, EC20 dopamine potentiation | AID 485347 | potentiation, % at 10 µM;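 active means potentiation over 3 SD above the plate norm, cut at about 30% in these data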
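Using a no-wash calcium dye in inducible, force-coupled HEK293 Trex cells expressing D2, we tracked fluorescence each second for 180 s after compound, then for 180 s after EC20 dopamine to detect augmented signalling.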
D2 ag-1 – agonists of human D2 dopamine receptor (beta-arrestin); P14416; DiscoveRx PathHunter D2 beta-arrestin, luminescence, 90 min; 100% = 57 uM dopamine signal; activation, % (test concentration not listed); 360,000 compounds, 0.084% hits; in the data active means activation above about 40%; inconclusive means between about 15% and that limit
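Agonist mode: compounds alone added to overnight-plated D2 PathHunter cells for 90 min at 37 C, with 57 uM final dopamine (EC100) defining full response. Beta-arrestin recruitment detected by chemiluminescent reagent, read after 1 h at ambient temperature.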
D2 ag-2 – D2 dopamine receptor (human) agonism; activation, % at 2 µM; P14416; AID 485358; HEK293 T-REx D2 cells, calcium flux agonist mode; 340,000 compounds, 0.53% hits;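 active means activation over 3 SD above normal in the single-dose calcium agonist read, cut at about 30% in these data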
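HEK293 Trex D2 cells, tetracycline-induced, o/n 30 C 5% CO2; no-wash Ca dye, RT 30–90 min; 10-cycle baseline, 23 nl cpd added, kinetic Ca read 180 s; agonist hits = positive Ca response.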
D2 antagonist – antagonizes the human D2 dopamine receptor; P14416; inhibition, % at 10 µM; HEK293 TREx D2 cells, calcium flux, dopamine EC80; 340,000 compounds, 2% hits; in the data active means inhibition above about 30%; inactive means below that, where a call was filed
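Inhibition of EC80 dopamine-driven calcium flux, recorded kinetically, defines activity here; cells are a tetracycline-induced HEK293 T-REx line expressing force-coupled D2.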
D3 arrestin ag – confirmation of human D3 dopamine receptor agonists, beta-arrestin | shares compounds with D2 ag-2 | DiscoveRx D3 beta-arrestin cells, luminescence, 90 min | Potency, µM (titrated, usually from 76.9 µM), hits mostly activators | 2,300 compounds, 4% hits | AID 720506; further: nearly all actives have a fitted effect of over 70% in size
D2 ag-3 – D2 receptor agonism, beta-arrestin counterscreen | DiscoveRx PathHunter D2 beta-arrestin, luminescence, 90 min; response scale: percent relative to full dopamine signal | AID 720507 | Potency, µM (series often up to 76.9 µM), most hits filed as activators | 2,300 compounds, 5.9% hits | shares compounds with D2 ag-2; further: nearly all actives have a fitted effect of over 70% in size
Of the large screens only hits and unclear results are named; the others gave an inactive call (follow-up assays come after a bar, where shown). Unless noted, the call rests on the fitted dose curve; in most records, active means well fitted activation curve with a large enough effect; inconclusive means small, poorly fitted or top-dose-only effect; inactive means flat fitted curve, though single readings scatter.

Cc1ccc2c(CC(=O)Nc3ccc(S(=O)(=O)N4CCCCC4)cc3)coc2c1C	none (no result: D2 PAM-1, D2 ag-1, D2 antagonist)
Cc1cccc(N2CCN(Cc3nc(CC4CC4)no3)CC2)n1	none | D3 arrestin ag inactive | D2 ag-3 inactive
COc1ccccc1NS(=O)(=O)c1ccc(NC(=O)c2nc3nc(C)cc(C(F)F)n3n2)cc1	D2 antagonist 38.6 | D3 arrestin ag inactive | D2 ag-3 inactive
CCCC(=O)N(c1ccc2oc(-c3ccccc3)c(C(=O)OCC)c2c1)S(=O)(=O)c1ccc(C)cc1	none (no result: D2 PAM-1, D2 ag-1, D2 ag-2, D2 antagonist)
CCN(CC(=O)Nc1ccccc1C(F)(F)F)C(=O)c1ccccc1Sc1ccccc1C#N	none | D3 arrestin ag inactive | D2 ag-3 inactive
CCCCC(=NCCc1c(C)[nH]c2ccccc12)C1=C(O)CC(c2ccccc2)CC1=O (centres undefined)	none (no result: D2 PAM-2) | D3 arrestin ag inactive | D2 ag-3 inactive
CCN(CC)S(=O)(=O)c1cccc(NC(=O)COC(=O)C2COc3ccccc3O2)c1 (centres undefined)	none
O=C(/C=C/c1ccccc1)NCC(=O)N/N=C/c1cccs1	D2 ag-2 43 | D3 arrestin ag inactive | D2 ag-3 inactive
C[C@H]1CN([C@@H](C)CO)C(=O)c2cc(NC(=O)C3CCCCC3)ccc2O[C@H]1CN(C)C(=O)Nc1ccc2c(c1)OCO2	none (no result: D2 PAM-2, D2 ag-2, D2 antagonist)
COc1ccc(-c2[nH]ncc2CN2CCN(c3ccccn3)CC2)c(OC)c1	D2 ag-2 69.2, D2 antagonist 57.4 | D3 arrestin ag inactive | D2 ag-3 inactive
COc1cccc(C(=O)NNC(=S)NC2CCCCC2)c1	D2 ag-2 56, D2 antagonist 31 | D3 arrestin ag inactive | D2 ag-3 inactive
Cc1ccccc1NC(=O)C[n+]1cc(-c2ccccc2)n2c1CCC2	none (no result: D2 PAM-2, D2 ag-2, D2 antagonist) | D3 arrestin ag inactive | D2 ag-3 inactive
COc1cc(NC(=O)CCc2c(C)nc3c(-c4ccc(F)cc4)c(C)nn3c2C)cc(OC)c1OC	none (no result: D2 PAM-1, D2 ag-1, D2 antagonist)
COc1ccc(OCc2cc(C(=O)NC3Cc4ccccc4C3)no2)c(Cl)c1	none (no result: D2 ag-2, D2 antagonist) | D3 arrestin ag inactive | D2 ag-3 inactive
COc1cc(CN2CCN(C(c3ccccc3)c3ccccc3)CC2)cc(OC)c1OC	none
O=C(CN1CCCC(O)C1)N1c2ccccc2Sc2ccc(C(F)(F)F)cc21 (centres undefined)	none
OCCSc1ncnc2c1oc1ccccc12	none
CC1(c2ccccc2)NC(=O)N(CC(=O)Nc2ccc(S(=O)(=O)Nc3ncccn3)cc2)C1=O (centres undefined)	D2 ag-2 53, D2 antagonist 50 | D3 arrestin ag inactive | D2 ag-3 inactive
O=C1C=C(c2ccc3ccccc3c2)C[C@@H](c2ccc(Cl)cc2)C1	none | D3 arrestin ag inactive | D2 ag-3 inactive
Cc1cccc(N2CCN(C(=O)CCS(=O)(=O)c3ccc4c(c3)oc(=O)n4C)CC2)c1C	none
COC(=O)c1cc2c(ccn2-c2ccc(F)cc2)n1Cc1ccc(OC)cc1	none | D3 arrestin ag inactive | D2 ag-3 inconclusive
COc1ccc(-c2nc3sc(CCNC(=O)C(=O)Nc4cccc(NC(C)=O)c4)c(C)n3n2)cc1	none (no result: D2 PAM-1, D2 ag-1, D2 antagonist)
CC(=O)N(C)/C=C1\Sc2ccccc2C1=O	none
O=C(CNc1cccc([N+](=O)[O-])c1)NCCCc1ccccc1	none
Cc1cccc(N2C(=O)c3cccc4c(N(C)CCO)ccc(c34)C2=O)c1	none | D3 arrestin ag inactive | D2 ag-3 inactive
O=C1c2ccccc2C(=O)N1CCc1nc(-c2ccccn2)no1	none (no result: D2 ag-2, D2 antagonist)
CCN(CC)c1ccc2cc(S(=O)(=O)c3ccc(C)cc3)c(=O)oc2c1	none | D3 arrestin ag inactive | D2 ag-3 inactive
Nc1cccc(C#Cc2ccc3c(=O)c4ccccc4oc3c2)c1	none | D3 arrestin ag inactive | D2 ag-3 inactive
Cc1cccc(N2CCN(C(=O)CCNS(=O)(=O)c3ccc4c(c3)oc(=O)n4C)CC2)c1C	D2 ag-2 44.5 | D3 arrestin ag inactive | D2 ag-3 inactive
COc1ccc(/C=N/NC(=O)CCn2cnc3ccccc32)cc1	none | D3 arrestin ag inactive | D2 ag-3 inactive
COc1ccc(C2(C)NC(=O)N(CC(=O)Nc3cccnc3Cl)C2=O)cc1 (centres undefined)	none
COc1ccc(N(C(=O)c2cccc(C)c2)S(=O)(=O)c2ccc(C)cc2)cc1	none (no result: D2 PAM-1, D2 ag-1, D2 antagonist)
Cc1ccc(C)c(N2CCN(C(=O)Cn3cnc4onc(-c5ccc(F)cc5)c4c3=O)CC2)c1	none (no result: D2 PAM-1, D2 ag-1, D2 antagonist)
O=C(CCCn1c(=O)c2cccn2c2ccccc21)Nc1cc(C(F)(F)F)ccc1Cl	none (no result: D2 PAM-1, D2 ag-1, D2 antagonist)
COc1ccccc1OCC(=O)NC1CCSc2ccccc21 (centres undefined)	none | D3 arrestin ag inactive | D2 ag-3 inactive
Fc1ccccc1N1CCN(Cc2cnc(Cl)s2)CC1	D2 PAM-1 inconclusive, D2 ag-1 52.4 (no result: D2 PAM-2, D2 ag-2, D2 antagonist) | D3 arrestin ag inconclusive | D2 ag-3 3.16µM
CC(C)c1ccccc1NC(=S)NCC1(N(C)C)CCCCC1	none (no result: D2 PAM-2, D2 ag-2, D2 antagonist)
Cc1cc(C)n(C(C)CC(=O)Nc2cccc(C#N)c2)n1 (centres undefined)	none (no result: D2 PAM-1, D2 ag-1, D2 ag-2, D2 antagonist)
Cc1oc2c(c1C(=O)N1CCC(C)CC1)C(=O)c1ccccc1C2=O	none
Cc1cc(C)cc(NC(=O)c2cc(C)nn2C)c1	D2 ag-2 34 | D3 arrestin ag inactive | D2 ag-3 inactive
COc1cccc(CNS(=O)(=O)c2ccc(N3CCCCS3(=O)=O)cc2)c1	none (no result: D2 PAM-1, D2 ag-1, D2 antagonist)
CC1(C)C2CCC(C2)C1(C)NC(=O)CNCc1cccs1 (centres undefined)	none | D3 arrestin ag inactive | D2 ag-3 inactive
CCOC(=O)C(NC(C)=O)(OCc1ccccc1)C(F)(F)F (centres undefined)	D2 ag-2 67 | D3 arrestin ag inactive | D2 ag-3 inactive
Cc1cc(C)c(NC(N)=S)c(C)c1	none | D3 arrestin ag inactive | D2 ag-3 inactive
Fc1ccccc1N1CCN(CC2CCCCC2)CC1	D2 antagonist 89 | D3 arrestin ag inactive | D2 ag-3 inactive
CC1(C)CCc2cc(CN3CCN(c4ccccn4)CC3)ccc2O1	D2 ag-2 77.0, D2 antagonist 85.2 | D3 arrestin ag inactive | D2 ag-3 inconclusive
N#C/C(=C/c1ccc(N2CCOCC2)o1)c1nc2ccccc2[nH]1	none | D3 arrestin ag inconclusive | D2 ag-3 inactive
